Experimental data published in publication PMC7862700, “An all-to-all approach to the identification of sequence-specific readers for epigenetic DNA modifications on cytosine”.

How the values were obtained:
Assay in all cases: DAPPL (digital affinity profiling via proximity ligation, sequencing); 10 mM Tris-HCl pH 7.5, 50 mM NaCl, 1 mM DTT, 4% glycerol, room temperature, 30 min; GST-TFs on glutathione beads, 16-mer random dsDNA library, 0.1% formaldehyde crosslink after washing; high values mean tight binding
FLI1 = target: T1, FLI1 (Homo sapiens, UniProt Q01543 1-452); conditions: protein: recombinant; tags: N-terminal GST; dsDNA, one strand shown
T1 sequence: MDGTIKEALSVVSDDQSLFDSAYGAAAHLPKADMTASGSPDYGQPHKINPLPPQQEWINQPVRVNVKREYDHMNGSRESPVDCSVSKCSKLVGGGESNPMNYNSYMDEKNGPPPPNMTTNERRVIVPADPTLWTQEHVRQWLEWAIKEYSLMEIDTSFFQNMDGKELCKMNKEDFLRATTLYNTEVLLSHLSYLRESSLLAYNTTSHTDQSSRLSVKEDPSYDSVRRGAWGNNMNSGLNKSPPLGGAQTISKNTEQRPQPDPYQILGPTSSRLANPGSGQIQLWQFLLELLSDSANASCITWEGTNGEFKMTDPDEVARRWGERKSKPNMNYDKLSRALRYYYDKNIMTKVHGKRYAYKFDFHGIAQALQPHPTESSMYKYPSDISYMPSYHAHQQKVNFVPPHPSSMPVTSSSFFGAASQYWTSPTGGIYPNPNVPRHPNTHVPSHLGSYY
Method in brief: (§1)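 Human transcription factors fused to GST were expressed in yeast, captured on glutathione beads, given DNA barcodes and pooled with a GST-only negative control. Pools were incubated with 200 nmole of a 16-mer random double-stranded DNA library in Tris/NaCl/DTT/glycerol buffer at room temperature for 30 min. They were then washed, crosslinked with 0.1% formaldehyde, proximity-ligated (BsaI/T4 ligase, 1 h, 37 °C), PCR-amplified and sequenced on an Illumina NextSeq500. Binding signal is each 6-mer's read frequency for a factor divided by its frequency for the GST control.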

ELK1 = target: T2, ELK1 (Homo sapiens, UniProt P19419 1-428); conditions: protein: recombinant; tags: N-terminal GST; dsDNA, one strand shown
T2 sequence: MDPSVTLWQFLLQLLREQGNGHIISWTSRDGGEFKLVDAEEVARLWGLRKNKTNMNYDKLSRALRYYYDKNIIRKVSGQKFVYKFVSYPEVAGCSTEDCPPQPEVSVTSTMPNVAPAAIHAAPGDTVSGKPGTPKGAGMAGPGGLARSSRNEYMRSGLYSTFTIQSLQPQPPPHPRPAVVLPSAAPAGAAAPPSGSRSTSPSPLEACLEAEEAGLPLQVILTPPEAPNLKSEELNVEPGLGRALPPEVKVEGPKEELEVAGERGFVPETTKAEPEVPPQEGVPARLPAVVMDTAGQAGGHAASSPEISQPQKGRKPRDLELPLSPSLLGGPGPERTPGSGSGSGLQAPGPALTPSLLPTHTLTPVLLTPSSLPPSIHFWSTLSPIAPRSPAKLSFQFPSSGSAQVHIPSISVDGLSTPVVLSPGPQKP
Method in brief: as §1

GABPA = target: T3, GABPA (Homo sapiens, UniProt Q06546 1-454); conditions: protein: recombinant; tags: N-terminal GST; dsDNA, one strand shown
T3 sequence: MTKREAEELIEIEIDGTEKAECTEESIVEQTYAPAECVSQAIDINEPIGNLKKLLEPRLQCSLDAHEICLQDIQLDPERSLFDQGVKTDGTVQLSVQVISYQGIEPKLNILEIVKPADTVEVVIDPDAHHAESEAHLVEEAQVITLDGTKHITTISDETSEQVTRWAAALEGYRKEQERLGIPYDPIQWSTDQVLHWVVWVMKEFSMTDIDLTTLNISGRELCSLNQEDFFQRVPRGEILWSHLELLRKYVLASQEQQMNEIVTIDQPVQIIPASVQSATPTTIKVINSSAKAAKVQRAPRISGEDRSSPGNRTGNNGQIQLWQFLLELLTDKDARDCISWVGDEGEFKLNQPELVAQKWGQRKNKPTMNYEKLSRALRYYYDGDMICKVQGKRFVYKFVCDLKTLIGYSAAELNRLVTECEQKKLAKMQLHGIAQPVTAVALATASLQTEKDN
Method in brief: as §1

ERG = target: T4, ERG (Homo sapiens, UniProt P11308 1-479); conditions: protein: recombinant; tags: N-terminal GST; dsDNA, one strand shown
T4 sequence: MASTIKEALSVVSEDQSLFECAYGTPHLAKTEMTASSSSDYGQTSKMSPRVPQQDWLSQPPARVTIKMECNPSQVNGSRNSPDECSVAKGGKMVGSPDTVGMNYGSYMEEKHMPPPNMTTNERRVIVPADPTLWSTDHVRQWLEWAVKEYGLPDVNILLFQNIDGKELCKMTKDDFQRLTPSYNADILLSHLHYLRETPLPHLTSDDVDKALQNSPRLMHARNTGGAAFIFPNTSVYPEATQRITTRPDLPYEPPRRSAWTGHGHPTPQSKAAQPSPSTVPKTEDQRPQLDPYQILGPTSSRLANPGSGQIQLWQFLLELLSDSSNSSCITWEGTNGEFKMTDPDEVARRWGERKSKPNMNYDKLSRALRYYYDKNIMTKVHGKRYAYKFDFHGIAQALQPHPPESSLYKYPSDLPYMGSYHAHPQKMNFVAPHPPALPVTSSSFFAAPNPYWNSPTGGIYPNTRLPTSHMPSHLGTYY
Method in brief: as §1

ELF1 = ELF1 (Homo sapiens, UniProt P32519 1-619); conditions: protein: recombinant; tags: N-terminal GST; dsDNA, one strand shown
Sequence of ELF1 (P32519 whole entry): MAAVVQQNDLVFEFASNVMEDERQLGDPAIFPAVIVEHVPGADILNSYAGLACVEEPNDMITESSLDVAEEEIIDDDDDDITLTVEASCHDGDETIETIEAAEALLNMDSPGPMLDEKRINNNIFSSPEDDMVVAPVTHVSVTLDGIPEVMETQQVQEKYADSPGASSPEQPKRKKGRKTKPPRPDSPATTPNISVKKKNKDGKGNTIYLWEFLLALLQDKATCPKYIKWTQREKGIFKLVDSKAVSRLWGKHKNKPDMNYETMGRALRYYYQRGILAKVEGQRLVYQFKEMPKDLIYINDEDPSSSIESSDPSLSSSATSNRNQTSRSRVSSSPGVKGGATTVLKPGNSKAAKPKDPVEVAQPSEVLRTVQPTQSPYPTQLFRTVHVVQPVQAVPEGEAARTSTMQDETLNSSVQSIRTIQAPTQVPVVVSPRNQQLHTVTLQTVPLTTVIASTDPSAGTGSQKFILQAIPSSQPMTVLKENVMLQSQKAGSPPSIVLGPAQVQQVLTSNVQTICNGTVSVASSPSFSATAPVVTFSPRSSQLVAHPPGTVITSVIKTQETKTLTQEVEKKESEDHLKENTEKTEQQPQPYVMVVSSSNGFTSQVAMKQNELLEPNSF
Method in brief: as §1

EHF = target: T5, EHF (Homo sapiens, UniProt Q9NZC4 1-300); conditions: protein: recombinant; tags: N-terminal GST; dsDNA, one strand shown
T5 sequence: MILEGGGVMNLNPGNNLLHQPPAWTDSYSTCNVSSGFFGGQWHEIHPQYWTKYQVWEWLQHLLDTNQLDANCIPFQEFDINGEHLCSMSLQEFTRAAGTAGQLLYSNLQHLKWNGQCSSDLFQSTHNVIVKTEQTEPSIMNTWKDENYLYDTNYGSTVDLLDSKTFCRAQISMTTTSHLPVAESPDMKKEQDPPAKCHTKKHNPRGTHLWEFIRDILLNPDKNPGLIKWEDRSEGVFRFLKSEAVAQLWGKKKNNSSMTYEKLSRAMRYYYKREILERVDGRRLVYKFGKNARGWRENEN
Method in brief: as §1

SPI1 = SPI1 (Homo sapiens, UniProt P17947 1-270); conditions: protein: recombinant; tags: N-terminal GST; dsDNA, one strand shown
Method in brief: as §1

SPIB = SPIB (Homo sapiens, UniProt Q01892 1-262); conditions: protein: recombinant; tags: N-terminal GST; dsDNA, one strand shown
Sequence of SPIB (Q01892 whole entry): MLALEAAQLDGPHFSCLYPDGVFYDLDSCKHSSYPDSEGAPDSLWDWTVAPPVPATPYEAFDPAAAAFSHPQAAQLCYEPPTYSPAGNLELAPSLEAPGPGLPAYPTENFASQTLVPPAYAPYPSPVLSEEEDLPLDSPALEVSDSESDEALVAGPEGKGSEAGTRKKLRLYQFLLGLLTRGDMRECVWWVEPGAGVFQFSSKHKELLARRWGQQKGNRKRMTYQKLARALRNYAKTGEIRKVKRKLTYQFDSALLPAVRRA
Method in brief: as §1

ELK3 = target: T6, ELK3 (Homo sapiens, UniProt P41970 1-407); conditions: protein: recombinant; tags: N-terminal GST; dsDNA, one strand shown
T6 sequence: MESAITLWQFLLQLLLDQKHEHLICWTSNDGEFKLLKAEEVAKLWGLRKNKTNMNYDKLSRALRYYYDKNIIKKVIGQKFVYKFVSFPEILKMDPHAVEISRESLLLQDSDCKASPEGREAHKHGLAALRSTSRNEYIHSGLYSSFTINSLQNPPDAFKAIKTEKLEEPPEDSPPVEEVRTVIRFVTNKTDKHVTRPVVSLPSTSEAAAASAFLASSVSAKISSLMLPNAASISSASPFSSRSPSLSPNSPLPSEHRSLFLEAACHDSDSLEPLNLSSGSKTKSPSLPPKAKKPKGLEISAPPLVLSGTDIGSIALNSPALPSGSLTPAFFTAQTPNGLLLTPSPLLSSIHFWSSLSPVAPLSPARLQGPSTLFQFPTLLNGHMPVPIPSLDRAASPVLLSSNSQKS
Method in brief: as §1

FEV = target: T7, FEV (Homo sapiens, UniProt Q99581 1-238); conditions: protein: recombinant; tags: N-terminal GST; dsDNA, one strand shown
T7 sequence: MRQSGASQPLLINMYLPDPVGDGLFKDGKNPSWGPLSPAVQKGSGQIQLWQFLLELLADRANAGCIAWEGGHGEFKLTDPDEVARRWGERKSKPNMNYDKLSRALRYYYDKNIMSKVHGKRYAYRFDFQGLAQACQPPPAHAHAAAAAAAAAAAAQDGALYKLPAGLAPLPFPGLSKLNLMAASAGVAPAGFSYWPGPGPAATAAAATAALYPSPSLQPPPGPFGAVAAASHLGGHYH
Method in brief: as §1

ETV5 = ETV5 (Homo sapiens, UniProt P41161 1-510); conditions: protein: recombinant; tags: N-terminal GST; dsDNA, one strand shown
Sequence of ETV5 (P41161 whole entry): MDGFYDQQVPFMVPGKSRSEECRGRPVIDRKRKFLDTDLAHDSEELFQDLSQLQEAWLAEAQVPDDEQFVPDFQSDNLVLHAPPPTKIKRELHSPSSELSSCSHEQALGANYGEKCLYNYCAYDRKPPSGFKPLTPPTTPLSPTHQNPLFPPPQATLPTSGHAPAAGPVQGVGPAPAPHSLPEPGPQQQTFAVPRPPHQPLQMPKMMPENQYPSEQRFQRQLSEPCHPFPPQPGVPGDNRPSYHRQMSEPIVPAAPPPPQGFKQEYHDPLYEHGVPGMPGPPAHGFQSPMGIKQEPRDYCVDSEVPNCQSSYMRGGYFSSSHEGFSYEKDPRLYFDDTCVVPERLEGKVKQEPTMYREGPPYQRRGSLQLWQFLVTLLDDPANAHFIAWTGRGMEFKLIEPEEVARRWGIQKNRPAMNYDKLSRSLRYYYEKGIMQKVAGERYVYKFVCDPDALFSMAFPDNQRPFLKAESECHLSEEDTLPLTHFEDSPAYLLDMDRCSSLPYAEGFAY
Method in brief: as §1

HSF1 = HSF1 (Homo sapiens, UniProt Q00613 1-529); conditions: protein: recombinant; tags: N-terminal GST; chain copies: 3; dsDNA, one strand shown
Sequence of HSF1 (Q00613 whole entry): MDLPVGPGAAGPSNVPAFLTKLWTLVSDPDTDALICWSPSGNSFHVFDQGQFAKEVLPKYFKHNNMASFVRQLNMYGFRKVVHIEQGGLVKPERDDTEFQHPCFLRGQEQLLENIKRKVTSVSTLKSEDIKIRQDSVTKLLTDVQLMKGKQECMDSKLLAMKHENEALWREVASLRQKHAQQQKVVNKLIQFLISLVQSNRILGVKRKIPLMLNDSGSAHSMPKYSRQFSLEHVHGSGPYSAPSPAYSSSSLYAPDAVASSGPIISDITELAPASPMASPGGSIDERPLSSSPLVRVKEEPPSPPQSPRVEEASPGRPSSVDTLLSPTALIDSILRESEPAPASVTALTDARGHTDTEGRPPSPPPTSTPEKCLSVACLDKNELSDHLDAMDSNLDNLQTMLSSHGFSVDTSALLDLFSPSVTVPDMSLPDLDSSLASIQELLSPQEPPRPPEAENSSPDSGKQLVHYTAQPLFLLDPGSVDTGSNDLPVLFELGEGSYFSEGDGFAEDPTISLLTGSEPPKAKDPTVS
Method in brief: as §1

SPIC = target: T8, SPIC (Homo sapiens, UniProt Q8N5J4 1-248); conditions: protein: recombinant; tags: N-terminal GST; dsDNA, one strand shown
T8 sequence: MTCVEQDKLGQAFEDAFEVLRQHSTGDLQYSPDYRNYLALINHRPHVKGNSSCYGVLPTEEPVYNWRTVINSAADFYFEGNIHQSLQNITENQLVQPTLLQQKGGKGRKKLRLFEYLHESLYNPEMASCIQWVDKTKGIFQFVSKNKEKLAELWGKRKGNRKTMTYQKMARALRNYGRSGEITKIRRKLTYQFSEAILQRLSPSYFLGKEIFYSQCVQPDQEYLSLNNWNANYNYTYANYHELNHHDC
Method in brief: as §1

ELF4 = ELF4 (Homo sapiens, UniProt Q99607 1-663); conditions: protein: recombinant; tags: N-terminal GST; dsDNA, one strand shown
Sequence of ELF4 (Q99607 whole entry): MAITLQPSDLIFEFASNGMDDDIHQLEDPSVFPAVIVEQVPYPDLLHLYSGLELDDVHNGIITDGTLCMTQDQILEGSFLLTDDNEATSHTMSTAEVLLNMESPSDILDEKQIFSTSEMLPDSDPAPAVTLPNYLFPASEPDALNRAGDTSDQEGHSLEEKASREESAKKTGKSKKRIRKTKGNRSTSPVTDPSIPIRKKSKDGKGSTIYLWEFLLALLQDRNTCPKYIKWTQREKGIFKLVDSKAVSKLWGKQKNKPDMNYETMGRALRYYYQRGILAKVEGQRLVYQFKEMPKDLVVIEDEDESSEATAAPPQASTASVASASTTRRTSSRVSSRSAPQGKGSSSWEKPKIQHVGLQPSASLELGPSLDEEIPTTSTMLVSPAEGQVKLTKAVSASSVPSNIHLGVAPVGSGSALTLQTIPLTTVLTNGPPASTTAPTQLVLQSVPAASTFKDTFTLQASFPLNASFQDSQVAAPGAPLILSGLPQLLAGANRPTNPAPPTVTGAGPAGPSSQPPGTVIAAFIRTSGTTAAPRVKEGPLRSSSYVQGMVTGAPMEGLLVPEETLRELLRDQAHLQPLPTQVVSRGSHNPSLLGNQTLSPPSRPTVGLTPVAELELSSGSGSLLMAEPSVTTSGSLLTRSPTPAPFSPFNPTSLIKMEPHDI
Method in brief: as §1

ELK4 = target: T9, ELK4 (Homo sapiens, UniProt P28324-2 1-405); conditions: protein: recombinant; tags: N-terminal GST; dsDNA, one strand shown
T9 sequence: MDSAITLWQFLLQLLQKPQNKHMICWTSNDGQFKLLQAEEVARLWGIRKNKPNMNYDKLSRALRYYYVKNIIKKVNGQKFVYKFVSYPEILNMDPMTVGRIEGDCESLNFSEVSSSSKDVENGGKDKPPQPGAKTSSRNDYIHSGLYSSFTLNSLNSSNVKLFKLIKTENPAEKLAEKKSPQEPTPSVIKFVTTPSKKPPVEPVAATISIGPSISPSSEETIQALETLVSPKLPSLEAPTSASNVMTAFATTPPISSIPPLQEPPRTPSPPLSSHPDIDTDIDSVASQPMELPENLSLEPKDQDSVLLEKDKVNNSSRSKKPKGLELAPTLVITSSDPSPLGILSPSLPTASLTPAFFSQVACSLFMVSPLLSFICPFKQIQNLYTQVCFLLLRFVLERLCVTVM
Method in brief: as §1

ETV2 = target: T10, ETV2 (Homo sapiens, UniProt O00321 1-342); conditions: protein: recombinant; tags: N-terminal GST; dsDNA, one strand shown
T10 sequence: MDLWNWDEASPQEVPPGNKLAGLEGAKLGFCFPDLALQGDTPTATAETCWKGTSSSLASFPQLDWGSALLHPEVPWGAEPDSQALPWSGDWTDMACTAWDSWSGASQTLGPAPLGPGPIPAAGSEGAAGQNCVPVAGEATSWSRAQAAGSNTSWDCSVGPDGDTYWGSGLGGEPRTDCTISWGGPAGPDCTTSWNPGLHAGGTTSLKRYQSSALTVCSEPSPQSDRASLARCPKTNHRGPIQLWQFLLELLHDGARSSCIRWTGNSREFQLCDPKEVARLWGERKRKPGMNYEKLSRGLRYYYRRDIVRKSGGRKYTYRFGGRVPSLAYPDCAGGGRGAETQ
Method in brief: as §1

ELF3 = target: T11, ELF3 (Homo sapiens, UniProt P78545 1-371); conditions: protein: recombinant; tags: N-terminal GST; dsDNA, one strand shown
T11 sequence: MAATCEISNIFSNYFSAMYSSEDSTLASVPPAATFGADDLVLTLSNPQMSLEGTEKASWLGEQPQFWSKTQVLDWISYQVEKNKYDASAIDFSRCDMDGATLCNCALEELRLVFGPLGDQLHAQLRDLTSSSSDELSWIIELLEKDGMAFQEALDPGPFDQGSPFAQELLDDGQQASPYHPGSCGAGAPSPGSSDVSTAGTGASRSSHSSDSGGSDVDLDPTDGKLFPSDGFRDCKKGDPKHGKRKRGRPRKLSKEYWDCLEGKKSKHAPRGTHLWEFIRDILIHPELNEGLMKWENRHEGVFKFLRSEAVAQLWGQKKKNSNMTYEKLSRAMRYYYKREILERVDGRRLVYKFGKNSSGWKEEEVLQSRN
Method in brief: as §1

CRX = CRX (Homo sapiens, UniProt O43186 1-299); conditions: protein: recombinant; tags: N-terminal GST; dsDNA, one strand shown
Sequence of CRX (O43186 whole entry): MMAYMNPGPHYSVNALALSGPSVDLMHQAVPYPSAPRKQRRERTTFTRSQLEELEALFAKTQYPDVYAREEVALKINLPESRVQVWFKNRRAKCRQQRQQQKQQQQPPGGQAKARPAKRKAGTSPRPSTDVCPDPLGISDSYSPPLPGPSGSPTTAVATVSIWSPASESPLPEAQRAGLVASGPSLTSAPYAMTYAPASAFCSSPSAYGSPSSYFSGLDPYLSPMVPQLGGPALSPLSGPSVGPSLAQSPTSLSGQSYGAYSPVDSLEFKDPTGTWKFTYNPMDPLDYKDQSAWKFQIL
Method in brief: as §1

ETV1 = ETV1 (Homo sapiens, UniProt P50549 1-477); conditions: protein: recombinant; tags: N-terminal GST; dsDNA, one strand shown
Sequence of ETV1 (P50549 whole entry): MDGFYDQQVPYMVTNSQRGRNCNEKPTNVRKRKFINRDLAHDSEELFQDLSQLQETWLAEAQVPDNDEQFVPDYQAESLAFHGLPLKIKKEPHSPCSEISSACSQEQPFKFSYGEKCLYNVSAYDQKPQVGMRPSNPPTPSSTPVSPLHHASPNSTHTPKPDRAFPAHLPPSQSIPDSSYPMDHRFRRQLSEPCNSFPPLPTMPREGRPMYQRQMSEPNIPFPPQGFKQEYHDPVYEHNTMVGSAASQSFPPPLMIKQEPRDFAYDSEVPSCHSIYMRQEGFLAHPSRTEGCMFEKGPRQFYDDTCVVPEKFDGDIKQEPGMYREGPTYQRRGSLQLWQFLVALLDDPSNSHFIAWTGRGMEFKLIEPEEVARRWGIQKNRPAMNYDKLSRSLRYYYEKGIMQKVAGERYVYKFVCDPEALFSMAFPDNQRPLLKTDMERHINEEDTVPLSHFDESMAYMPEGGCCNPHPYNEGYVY
Method in brief: as §1

GATTAT
binding signal (FLI1): 1.04 fold enrichment (6-mer frequency, TF over GST control)
binding signal (ELK1): 1.1 fold enrichment (6-mer frequency, TF over GST control)
binding signal (GABPA): 1.1 fold enrichment (6-mer frequency, TF over GST control)
binding signal (ERG): 1.06 fold enrichment (6-mer frequency, TF over GST control)
binding signal (ELF1): 1.02 fold enrichment (6-mer frequency, TF over GST control)
binding signal (EHF): 1.09 fold enrichment (6-mer frequency, TF over GST control)
binding signal (SPI1): 1.03 fold enrichment (6-mer frequency, TF over GST control)
binding signal (SPIB): 1.11 fold enrichment (6-mer frequency, TF over GST control)
binding signal (ELK3): 1.07 fold enrichment (6-mer frequency, TF over GST control)
binding signal (FEV): 1.01 fold enrichment (6-mer frequency, TF over GST control)
binding signal (ETV5): 1.03 fold enrichment (6-mer frequency, TF over GST control)
binding signal (HSF1): 2.66 fold enrichment (6-mer frequency, TF over GST control)
binding signal (SPIC): 1.09 fold enrichment (6-mer frequency, TF over GST control)
binding signal (ELF4): 1.14 fold enrichment (6-mer frequency, TF over GST control)
binding signal (ELK4): 1.06 fold enrichment (6-mer frequency, TF over GST control)
binding signal (ETV2): 1.07 fold enrichment (6-mer frequency, TF over GST control)
binding signal (ELF3): 1.16 fold enrichment (6-mer frequency, TF over GST control)
binding signal (CRX): 4.27 fold enrichment (6-mer frequency, TF over GST control)
binding signal (ETV1): 1.06 fold enrichment (6-mer frequency, TF over GST control)
